These results are taken from PubChem BioAssay AID1527 (The Scripps Research Institute Molecular Screening Center, 2009).

Hit rate of the full screen: of about 290,000 compounds, about 2,600 (0.9%) were called active. What follows is part of a selection rich in actives, with near analogues and random picks from the rest. A number with no mark means an inactive call.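 The calls were made as follows: active = inhibition above the mean of all tested compounds plus 3 SD, cutoff set per screening run (cut at about 7.5% in these data); inactive = the rest.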

The test system of the test is VIM-2 metallo-beta-lactamase (Pseudomonas aeruginosa). Kind of test: VIM-2 metallo-beta-lactamase inhibitors, primary screen, biochemical, epi-absorbance readout, Pseudomonas aeruginosa enzyme (AID 1527).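 Also: red hydrolysis product quenches plate fluorescence so inhibitors raise well fluorescence; 0% = enzyme with DMSO and 100% = DMSO without enzyme.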 As to conditions: purified VIM-2, nitrocefin hydrolysis, epi-absorbance fluorescence; at 5.6 µM; stronger effect = higher value.
For orientation: inhibition means the drop in the measured response relative to a control, in per cent. On to `CCNC(=O)c1c(O)c2cccc3c2n(c1=O)CC3`, for which the inhibition is 1.77%. The figure for `Cn1c(=O)c2c(nc(N3CCOCC3)n2CCNC2=NCCC2)n(C)c1=O` is 16% (active); for `CC(C)(C)C(=O)CN1C2=NCCN2c2ccccc21` it is -3.12%; for `O=C1c2ccccc2C(=O)N1c1cccc2ccccc12` it is -0.93%. Turning to `CCN(CC)c1ccc2cc(C(N)=O)/c(=N\NC(=O)c3ccncc3)oc2c1`, the inhibition is 17.2% (active). As to `Cc1cc(N2CCN(c3ccccc3)CC2)nc(N2CCOCC2)n1`, the inhibition is -1.05%. The figure for `CC1(C)Cc2c(sc(NC(=O)C(=O)NCC3CCCO3)c2C(=O)O)CO1` (stereo unspecified) is -1.53%; for `Cc1ccc2nc(C)c3c(c2c1)N(c1ccccc1)CC3` it is 14.6% (active).

Turning to `O=C(O)c1ccc2c3c(cccc13)C(=O)N(OS(=O)(=O)c1ccccc1)C2=O`, the inhibition is 0.17%. Consider `Cc1ccc(N(CC(=O)NCC2CCCO2)C(=O)CNS(=O)(=O)c2ccc(Cl)cc2)cc1` (stereo unspecified), for which the inhibition is -3.97%. Under `CNC(=O)c1cccc2nc3ccccc3nc12` stands 12.2% (active). For the compound `COc1ccc(OCC(=O)NCCS(=O)(=O)N2CCN(c3ccc(F)cc3)CC2)cc1`, the inhibition was -1.58%. For `Cc1nn2c3cc(N4CCOCC4)ccc3nc2c2ccccc12`, the inhibition was 10.9% (active). Regarding `COc1ccc(C(=O)/C=C/c2cccnc2)c(OC)c1`, the inhibition is -1.09%. The figure for `C=CCOc1cccc(C2NC(=O)c3ccccc3O2)c1` (stereo unspecified) is -2.16%; for `CN(Cc1ccco1)S(=O)(=O)c1nnc(NC(=O)c2ccccc2)s1` it is -2.48%. Under `Cc1cccn2c(=O)c(C=O)c(Nc3ccc(S(N)(=O)=O)cc3)nc12` stands 19.5% (active); under `O=[N+]([O-])c1ccccc1/C=C/CN1CCCC(CO)C1` (stereo unspecified), -0.68%; under `O=C(NCCN1CCOCC1)c1cc(-c2cccs2)nc2ccccc12`, -0.14%. Under `C/C(=N\NS(=O)(=O)c1ccc(Br)cc1)c1cccs1` stands -5.12%; under `CNC[C@H](CC1CCCCC1)NC[C@H](NCCC1CCCC1)[C@H](C)O`, 2.09%; under `O=C(Nc1ccc(S(=O)(=O)N2CCCCC2)cc1)c1cnccn1`, -1.24%. As to `CN(C)CCCN(C(=O)c1ccc(S(=O)(=O)N2CCCc3ccccc32)cc1)c1nc2ccc(F)cc2s1`, the inhibition was -1.07%. On to `COCC(=O)N1CCc2ccc(NC(=O)c3ccccc3Cl)cc2C1`, for which the inhibition is -2.32%.

As to `COc1ccc(CSc2nnnn2-c2ccc(C(=O)O)cc2)cc1`, the inhibition was -2.38%. Turning to `Cn1c(=O)c2c(nc(N3CCCCCC3)n2CC(=O)c2ccc(Br)cc2)n(C)c1=O`, the inhibition is -2.28%.
